# Data published in article PMC7862700, “An all-to-all approach to the identification of sequence-specific readers for epigenetic DNA modifications on cytosine”.
# Legend:
# Assay in all cases: DAPPL (digital affinity profiling via proximity ligation, sequencing); 10 mM Tris-HCl pH 7.5, 50 mM NaCl, 1 mM DTT, 4% glycerol, room temperature, 30 min; GST-TFs on glutathione beads, 16-mer random dsDNA library, 0.1% formaldehyde crosslink after washing; high values mean tight binding
# FEV = target: T1, FEV (Homo sapiens, UniProt Q99581 1-238); conditions: protein: recombinant; tags: N-terminal GST; dsDNA, one strand shown
# T1 sequence: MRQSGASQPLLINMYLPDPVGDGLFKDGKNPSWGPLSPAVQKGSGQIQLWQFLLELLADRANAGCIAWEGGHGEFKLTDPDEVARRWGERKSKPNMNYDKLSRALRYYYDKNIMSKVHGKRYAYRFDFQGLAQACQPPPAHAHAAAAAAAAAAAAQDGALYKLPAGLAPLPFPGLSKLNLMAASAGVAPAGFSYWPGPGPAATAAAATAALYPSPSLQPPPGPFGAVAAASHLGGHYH
# Outline: (§1)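 Binding signal is each hexamer's read frequency for a factor divided by its frequency in the tag-only sample. The factors were GST-fused human transcription factors from yeast, captured on glutathione beads, DNA-barcoded and pooled with that sample. Pools were incubated with 200 nmole of a random double-stranded 16-mer DNA library in Tris/NaCl/DTT/glycerol buffer at room temperature for 30 min, then washed, crosslinked with 0.1% formaldehyde, proximity-ligated with BsaI/T4 ligase (1 h, 37 °C), PCR-amplified and sequenced on an Illumina NextSeq500.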
# ETV5 = ETV5 (Homo sapiens, UniProt P41161 1-510); conditions: protein: recombinant; tags: N-terminal GST; dsDNA, one strand shown
# Outline: as §1
# HSF1 = HSF1 (Homo sapiens, UniProt Q00613 1-529); conditions: protein: recombinant; tags: N-terminal GST; chain copies: 3; dsDNA, one strand shown
# Outline: as §1
# SPIC = target: T2, SPIC (Homo sapiens, UniProt Q8N5J4 1-248); conditions: protein: recombinant; tags: N-terminal GST; dsDNA, one strand shown
# T2 sequence: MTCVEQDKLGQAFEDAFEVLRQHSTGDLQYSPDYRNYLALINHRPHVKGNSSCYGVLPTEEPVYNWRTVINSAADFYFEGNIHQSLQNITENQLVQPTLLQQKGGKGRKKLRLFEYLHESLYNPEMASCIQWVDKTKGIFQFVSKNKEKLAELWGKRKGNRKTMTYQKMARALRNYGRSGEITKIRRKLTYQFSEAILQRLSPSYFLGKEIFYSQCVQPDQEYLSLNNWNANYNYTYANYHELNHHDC
# Outline: as §1
# ELF4 = ELF4 (Homo sapiens, UniProt Q99607 1-663); conditions: protein: recombinant; tags: N-terminal GST; dsDNA, one strand shown
# Outline: as §1
# ELK4 = target: T3, ELK4 (Homo sapiens, UniProt P28324-2 1-405); conditions: protein: recombinant; tags: N-terminal GST; dsDNA, one strand shown
# T3 sequence: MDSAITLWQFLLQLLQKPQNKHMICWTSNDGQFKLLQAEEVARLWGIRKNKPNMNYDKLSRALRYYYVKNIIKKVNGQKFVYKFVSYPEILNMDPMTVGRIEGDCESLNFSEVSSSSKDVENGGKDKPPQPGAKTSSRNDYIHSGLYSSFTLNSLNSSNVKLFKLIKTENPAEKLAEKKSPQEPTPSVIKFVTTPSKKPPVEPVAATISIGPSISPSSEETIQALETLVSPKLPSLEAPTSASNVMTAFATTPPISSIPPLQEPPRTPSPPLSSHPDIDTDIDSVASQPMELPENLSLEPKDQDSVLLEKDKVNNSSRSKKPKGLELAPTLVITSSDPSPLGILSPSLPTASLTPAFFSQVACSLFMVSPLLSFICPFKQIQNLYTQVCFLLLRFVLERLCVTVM
# Outline: as §1
# ETV2 = target: T4, ETV2 (Homo sapiens, UniProt O00321 1-342); conditions: protein: recombinant; tags: N-terminal GST; dsDNA, one strand shown
# T4 sequence: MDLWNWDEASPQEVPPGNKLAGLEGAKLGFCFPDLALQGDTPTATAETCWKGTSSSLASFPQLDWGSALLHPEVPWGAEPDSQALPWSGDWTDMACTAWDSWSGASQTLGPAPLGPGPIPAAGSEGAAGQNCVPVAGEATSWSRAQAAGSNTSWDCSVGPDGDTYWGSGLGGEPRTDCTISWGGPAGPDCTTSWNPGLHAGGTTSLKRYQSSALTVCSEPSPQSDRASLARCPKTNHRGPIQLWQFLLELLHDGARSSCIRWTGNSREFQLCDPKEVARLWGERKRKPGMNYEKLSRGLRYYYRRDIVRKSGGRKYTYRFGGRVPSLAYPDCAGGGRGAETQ
# Outline: as §1
# ELF3 = target: T5, ELF3 (Homo sapiens, UniProt P78545 1-371); conditions: protein: recombinant; tags: N-terminal GST; dsDNA, one strand shown
# T5 sequence: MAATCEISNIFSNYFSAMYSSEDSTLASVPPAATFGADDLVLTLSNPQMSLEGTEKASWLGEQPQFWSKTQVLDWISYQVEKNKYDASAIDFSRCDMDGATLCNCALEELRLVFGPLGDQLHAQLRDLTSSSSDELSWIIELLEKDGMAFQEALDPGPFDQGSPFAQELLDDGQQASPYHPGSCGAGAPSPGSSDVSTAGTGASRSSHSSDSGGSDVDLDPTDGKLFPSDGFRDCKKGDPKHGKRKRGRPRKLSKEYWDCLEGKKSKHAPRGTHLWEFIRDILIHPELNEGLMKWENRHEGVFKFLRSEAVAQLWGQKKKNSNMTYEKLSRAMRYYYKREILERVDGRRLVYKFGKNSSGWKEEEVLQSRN
# Outline: as §1
# CRX = CRX (Homo sapiens, UniProt O43186 1-299); conditions: protein: recombinant; tags: N-terminal GST; dsDNA, one strand shown
# Outline: as §1
# ETV1 = ETV1 (Homo sapiens, UniProt P50549 1-477); conditions: protein: recombinant; tags: N-terminal GST; dsDNA, one strand shown
# Outline: as §1
# ERF = target: T6, ERF (Homo sapiens, UniProt P50548 1-548); conditions: protein: recombinant; tags: N-terminal GST; dsDNA, one strand shown
# T6 sequence: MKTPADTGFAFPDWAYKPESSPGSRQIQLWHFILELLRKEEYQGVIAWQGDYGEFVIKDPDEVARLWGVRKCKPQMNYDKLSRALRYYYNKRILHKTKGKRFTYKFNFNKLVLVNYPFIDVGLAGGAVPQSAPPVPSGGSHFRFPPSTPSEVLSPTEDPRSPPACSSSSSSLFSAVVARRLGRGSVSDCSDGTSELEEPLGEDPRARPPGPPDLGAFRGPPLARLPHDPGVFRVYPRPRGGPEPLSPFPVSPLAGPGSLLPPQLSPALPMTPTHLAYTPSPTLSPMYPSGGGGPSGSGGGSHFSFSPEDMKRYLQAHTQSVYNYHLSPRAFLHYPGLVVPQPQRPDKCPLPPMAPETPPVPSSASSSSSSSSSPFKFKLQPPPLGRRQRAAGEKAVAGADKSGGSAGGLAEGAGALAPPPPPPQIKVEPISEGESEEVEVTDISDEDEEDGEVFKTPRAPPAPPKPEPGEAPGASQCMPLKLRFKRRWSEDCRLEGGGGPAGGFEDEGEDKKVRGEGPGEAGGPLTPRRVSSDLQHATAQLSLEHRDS
# Outline: as §1
# ETV3L = target: T7, ETV3L (Homo sapiens, UniProt Q6ZN32 1-361); conditions: protein: recombinant; tags: N-terminal GST; dsDNA, one strand shown
# T7 sequence: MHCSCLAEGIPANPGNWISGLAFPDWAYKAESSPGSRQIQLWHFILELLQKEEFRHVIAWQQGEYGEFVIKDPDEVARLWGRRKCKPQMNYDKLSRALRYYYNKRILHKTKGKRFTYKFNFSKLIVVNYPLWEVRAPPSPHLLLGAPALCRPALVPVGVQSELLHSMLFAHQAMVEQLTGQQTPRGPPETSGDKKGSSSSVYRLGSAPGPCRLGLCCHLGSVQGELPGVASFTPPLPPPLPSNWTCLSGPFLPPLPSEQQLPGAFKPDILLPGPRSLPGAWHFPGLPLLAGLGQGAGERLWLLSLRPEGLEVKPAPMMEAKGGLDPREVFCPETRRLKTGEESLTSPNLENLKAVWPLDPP
# Outline: as §1
# ETS2 = target: T8, ETS2 (Homo sapiens, UniProt P15036 1-469); conditions: protein: recombinant; tags: N-terminal GST; dsDNA, one strand shown
# T8 sequence: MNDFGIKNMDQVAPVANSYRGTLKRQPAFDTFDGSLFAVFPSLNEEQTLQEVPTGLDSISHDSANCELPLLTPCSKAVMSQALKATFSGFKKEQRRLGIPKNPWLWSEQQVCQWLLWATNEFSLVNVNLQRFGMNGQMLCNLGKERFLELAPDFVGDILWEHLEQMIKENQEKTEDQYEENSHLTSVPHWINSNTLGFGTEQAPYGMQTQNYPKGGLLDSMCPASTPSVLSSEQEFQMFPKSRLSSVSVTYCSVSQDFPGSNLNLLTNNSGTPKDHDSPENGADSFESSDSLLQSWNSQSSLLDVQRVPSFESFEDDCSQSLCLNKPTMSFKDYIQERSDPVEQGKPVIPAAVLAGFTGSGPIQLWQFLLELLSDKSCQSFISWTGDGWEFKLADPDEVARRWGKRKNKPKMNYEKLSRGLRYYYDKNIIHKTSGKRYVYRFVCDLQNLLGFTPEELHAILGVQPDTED
# Outline: as §1
# SPDEF = target: T9, SPDEF (Homo sapiens, UniProt O95238 1-335); conditions: protein: recombinant; tags: N-terminal GST; dsDNA, one strand shown
# T9 sequence: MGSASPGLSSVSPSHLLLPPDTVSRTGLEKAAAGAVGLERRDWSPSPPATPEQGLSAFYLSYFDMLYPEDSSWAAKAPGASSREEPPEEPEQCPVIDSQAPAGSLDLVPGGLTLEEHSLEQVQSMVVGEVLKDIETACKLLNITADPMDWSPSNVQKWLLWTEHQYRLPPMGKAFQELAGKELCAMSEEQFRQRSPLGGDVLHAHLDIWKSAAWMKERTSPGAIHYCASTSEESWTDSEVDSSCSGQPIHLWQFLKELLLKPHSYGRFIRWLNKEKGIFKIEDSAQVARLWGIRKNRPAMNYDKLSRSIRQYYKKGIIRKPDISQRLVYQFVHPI
# Outline: as §1
# ETV7 = target: T10, ETV7 (Homo sapiens, UniProt Q9Y603 1-341); conditions: protein: recombinant; tags: N-terminal GST; dsDNA, one strand shown
# T10 sequence: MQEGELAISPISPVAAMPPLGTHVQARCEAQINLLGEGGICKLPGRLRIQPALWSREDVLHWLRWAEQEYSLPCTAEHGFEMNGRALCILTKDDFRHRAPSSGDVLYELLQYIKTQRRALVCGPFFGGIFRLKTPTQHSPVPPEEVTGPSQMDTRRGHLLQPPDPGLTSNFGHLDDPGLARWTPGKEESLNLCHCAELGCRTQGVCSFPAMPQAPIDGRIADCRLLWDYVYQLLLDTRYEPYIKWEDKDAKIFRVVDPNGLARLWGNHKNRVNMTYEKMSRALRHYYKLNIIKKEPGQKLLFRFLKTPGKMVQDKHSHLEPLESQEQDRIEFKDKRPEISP
# Outline: as §1
# ELF5 = target: T11, ELF5 (Homo sapiens, UniProt Q9UKW6-2 1-255); conditions: protein: recombinant; tags: N-terminal GST; dsDNA, one strand shown
# T11 sequence: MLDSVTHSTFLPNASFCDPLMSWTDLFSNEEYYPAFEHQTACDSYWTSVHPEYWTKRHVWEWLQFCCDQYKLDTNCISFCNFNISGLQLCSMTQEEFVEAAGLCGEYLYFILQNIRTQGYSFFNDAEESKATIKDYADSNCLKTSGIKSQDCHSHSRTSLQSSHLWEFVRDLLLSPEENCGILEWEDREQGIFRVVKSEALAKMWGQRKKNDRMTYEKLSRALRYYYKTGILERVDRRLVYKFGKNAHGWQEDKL
# Outline: as §1
# ETV3 = target: T12, ETV3 (Homo sapiens, UniProt P41162-2 1-143); conditions: protein: recombinant; tags: N-terminal GST; dsDNA, one strand shown
# T12 sequence: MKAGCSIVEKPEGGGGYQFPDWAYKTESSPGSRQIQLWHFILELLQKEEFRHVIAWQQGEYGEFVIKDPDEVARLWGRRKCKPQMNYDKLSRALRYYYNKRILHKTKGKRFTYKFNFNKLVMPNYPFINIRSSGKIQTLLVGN
# Outline: as §1
# ETV6 = ETV6 (Homo sapiens, UniProt P41212 1-452); conditions: protein: recombinant; tags: N-terminal GST; dsDNA, one strand shown
# Outline: as §1
# Sequence of ETV1 (P50549 whole entry): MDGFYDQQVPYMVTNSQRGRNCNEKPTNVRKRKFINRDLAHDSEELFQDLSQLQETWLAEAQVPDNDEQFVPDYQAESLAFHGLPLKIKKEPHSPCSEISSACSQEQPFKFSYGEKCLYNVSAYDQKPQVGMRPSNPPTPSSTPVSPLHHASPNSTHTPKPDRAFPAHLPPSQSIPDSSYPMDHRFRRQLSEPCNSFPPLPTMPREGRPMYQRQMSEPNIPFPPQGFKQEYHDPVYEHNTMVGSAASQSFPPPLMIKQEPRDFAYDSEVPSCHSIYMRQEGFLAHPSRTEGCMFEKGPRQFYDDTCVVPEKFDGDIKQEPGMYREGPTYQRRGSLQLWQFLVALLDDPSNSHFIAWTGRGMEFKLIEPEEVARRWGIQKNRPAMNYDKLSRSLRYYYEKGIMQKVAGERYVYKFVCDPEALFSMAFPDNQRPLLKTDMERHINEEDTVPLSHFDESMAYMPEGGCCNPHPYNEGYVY
# Sequence of HSF1 (Q00613 whole entry): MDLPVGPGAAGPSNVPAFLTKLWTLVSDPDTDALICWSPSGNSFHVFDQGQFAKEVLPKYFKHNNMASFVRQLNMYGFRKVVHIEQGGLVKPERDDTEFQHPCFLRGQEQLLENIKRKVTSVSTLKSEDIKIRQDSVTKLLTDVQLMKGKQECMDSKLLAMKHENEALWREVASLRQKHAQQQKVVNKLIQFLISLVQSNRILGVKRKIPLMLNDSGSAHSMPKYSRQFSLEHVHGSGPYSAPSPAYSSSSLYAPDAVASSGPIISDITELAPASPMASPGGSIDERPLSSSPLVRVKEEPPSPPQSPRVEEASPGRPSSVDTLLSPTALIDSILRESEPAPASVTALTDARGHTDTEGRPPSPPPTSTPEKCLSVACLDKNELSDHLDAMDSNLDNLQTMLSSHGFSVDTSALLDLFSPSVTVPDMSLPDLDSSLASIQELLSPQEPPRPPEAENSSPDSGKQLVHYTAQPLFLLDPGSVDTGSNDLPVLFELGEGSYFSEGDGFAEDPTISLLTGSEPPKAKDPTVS
# Sequence of CRX (O43186 whole entry): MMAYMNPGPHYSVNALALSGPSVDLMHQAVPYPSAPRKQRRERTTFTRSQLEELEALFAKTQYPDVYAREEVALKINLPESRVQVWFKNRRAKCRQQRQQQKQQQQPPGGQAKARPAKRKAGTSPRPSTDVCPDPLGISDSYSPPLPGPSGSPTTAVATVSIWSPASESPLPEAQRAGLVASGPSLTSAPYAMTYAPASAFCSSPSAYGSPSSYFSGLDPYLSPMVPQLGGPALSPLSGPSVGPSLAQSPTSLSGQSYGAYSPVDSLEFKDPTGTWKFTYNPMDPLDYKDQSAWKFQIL
# Sequence of ETV5 (P41161 whole entry): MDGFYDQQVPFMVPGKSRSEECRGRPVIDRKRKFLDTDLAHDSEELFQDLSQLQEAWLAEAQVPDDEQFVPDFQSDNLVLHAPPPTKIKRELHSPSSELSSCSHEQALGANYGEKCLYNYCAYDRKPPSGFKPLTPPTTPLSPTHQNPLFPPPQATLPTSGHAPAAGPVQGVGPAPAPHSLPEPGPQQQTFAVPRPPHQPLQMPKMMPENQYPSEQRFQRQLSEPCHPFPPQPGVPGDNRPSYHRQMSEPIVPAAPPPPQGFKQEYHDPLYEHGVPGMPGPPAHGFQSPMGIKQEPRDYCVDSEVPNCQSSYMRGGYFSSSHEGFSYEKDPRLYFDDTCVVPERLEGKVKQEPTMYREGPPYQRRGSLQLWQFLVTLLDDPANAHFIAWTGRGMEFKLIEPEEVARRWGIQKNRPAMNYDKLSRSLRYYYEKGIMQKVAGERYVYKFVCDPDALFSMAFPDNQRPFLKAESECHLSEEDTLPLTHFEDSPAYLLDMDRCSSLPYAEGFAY
# Sequence of ELF4 (Q99607 whole entry): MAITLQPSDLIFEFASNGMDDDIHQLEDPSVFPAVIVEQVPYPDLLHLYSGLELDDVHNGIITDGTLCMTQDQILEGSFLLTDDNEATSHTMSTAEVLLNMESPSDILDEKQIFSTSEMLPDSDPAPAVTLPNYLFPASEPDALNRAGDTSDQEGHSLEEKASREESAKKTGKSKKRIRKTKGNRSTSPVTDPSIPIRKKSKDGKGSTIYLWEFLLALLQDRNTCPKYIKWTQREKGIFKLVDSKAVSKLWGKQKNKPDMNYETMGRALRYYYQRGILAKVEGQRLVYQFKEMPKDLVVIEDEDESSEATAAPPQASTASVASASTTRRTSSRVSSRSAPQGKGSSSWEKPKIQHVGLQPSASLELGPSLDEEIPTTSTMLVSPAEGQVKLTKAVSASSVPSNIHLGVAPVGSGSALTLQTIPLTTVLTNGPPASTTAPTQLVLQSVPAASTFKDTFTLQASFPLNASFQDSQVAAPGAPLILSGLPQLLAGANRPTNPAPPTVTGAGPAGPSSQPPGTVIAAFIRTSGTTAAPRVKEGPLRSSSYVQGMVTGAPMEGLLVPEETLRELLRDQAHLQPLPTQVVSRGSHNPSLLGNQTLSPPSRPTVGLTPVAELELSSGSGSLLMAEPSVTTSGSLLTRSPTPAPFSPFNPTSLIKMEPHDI
# Sequence of ETV6 (P41212 whole entry): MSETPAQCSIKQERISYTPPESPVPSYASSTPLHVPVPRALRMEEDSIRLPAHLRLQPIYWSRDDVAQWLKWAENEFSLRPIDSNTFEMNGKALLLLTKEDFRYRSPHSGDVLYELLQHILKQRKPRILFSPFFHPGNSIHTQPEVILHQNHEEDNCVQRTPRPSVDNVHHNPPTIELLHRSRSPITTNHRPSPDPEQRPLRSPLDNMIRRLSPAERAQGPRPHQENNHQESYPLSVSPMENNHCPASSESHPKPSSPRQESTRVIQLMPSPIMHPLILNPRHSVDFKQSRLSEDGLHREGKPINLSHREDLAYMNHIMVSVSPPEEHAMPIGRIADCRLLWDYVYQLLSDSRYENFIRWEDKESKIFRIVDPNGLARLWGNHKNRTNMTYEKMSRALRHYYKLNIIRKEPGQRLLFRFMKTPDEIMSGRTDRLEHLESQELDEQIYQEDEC
sequence,measurement,setting,value
ATACAT,binding signal,FEV,"1.29 fold enrichment (6-mer frequency, TF over GST control)"
same,binding signal,ETV5,"1.23 fold enrichment (6-mer frequency, TF over GST control)"
same,binding signal,HSF1,"1.01 fold enrichment (6-mer frequency, TF over GST control)"
same,binding signal,SPIC,"1.15 fold enrichment (6-mer frequency, TF over GST control)"
same,binding signal,ELF4,"1.33 fold enrichment (6-mer frequency, TF over GST control)"
same,binding signal,ELK4,"1.31 fold enrichment (6-mer frequency, TF over GST control)"
same,binding signal,ETV2,"1.33 fold enrichment (6-mer frequency, TF over GST control)"
same,binding signal,ELF3,"1.15 fold enrichment (6-mer frequency, TF over GST control)"
same,binding signal,CRX,"1.06 fold enrichment (6-mer frequency, TF over GST control)"
same,binding signal,ETV1,"1.33 fold enrichment (6-mer frequency, TF over GST control)"
same,binding signal,ERF,"1.27 fold enrichment (6-mer frequency, TF over GST control)"
same,binding signal,ETV3L,"1.2 fold enrichment (6-mer frequency, TF over GST control)"
same,binding signal,ETS2,"1.24 fold enrichment (6-mer frequency, TF over GST control)"
same,binding signal,SPDEF,"1.6 fold enrichment (6-mer frequency, TF over GST control)"
same,binding signal,ETV7,"1.36 fold enrichment (6-mer frequency, TF over GST control)"
same,binding signal,ELF5,"1.29 fold enrichment (6-mer frequency, TF over GST control)"
same,binding signal,ETV3,"1.26 fold enrichment (6-mer frequency, TF over GST control)"
same,binding signal,ETV6,"1.28 fold enrichment (6-mer frequency, TF over GST control)"
